Test results from PubChem BioAssay (NCI).
About 79,000 compounds went through this panel and 15% of them were active in at least one assay; those are over-represented in the sample as a whole. Unmarked numbers belong to inactive results. Activity calls are given as the source filed them. Cut-off read from the data, not from the text of the source: active = growth inhibition above about 70%; inactive = the rest.

Legend:
[1] = NCI Yeast Anticancer Drug Screen. Data for the wt1 strain (AID 149);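 note: 0% = growth of vehicle-treated wt1 cultures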; settings: S. cerevisiae wt1 strain (SPY 50644) growth inhibition, hits give high values
Procedure, shortened: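 Compounds are added to wt1 yeast cultures. Growth is then measured. Inhibition is expressed relative to vehicle-treated controls.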

[2] = NCI Yeast Anticancer Drug Screen. Data for the rad50EPP+ strain (AID 151);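 note: 0% = growth of vehicle-treated control cultures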; settings: S. cerevisiae rad50 mutant strain, hits give high values
Procedure, shortened: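 Compounds were applied to the rad50EPP+ yeast strain, which bears a defined DNA repair alteration, and growth inhibition was determined relative to vehicle-treated cultures.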

[3] = NCI Yeast Anticancer Drug Screen. Data for the mgt1 strain (AID 153); settings: S. cerevisiae mgt1 mutant growth inhibition, hits give high values
Procedure, shortened: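 Strain: mgt1 yeast, one of a set carrying defined DNA damage repair or cell cycle control alterations. Compound-treated growth compared with vehicle.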

[4] = NCI Yeast Anticancer Drug Screen. Data for the rad50 strain (AID 155);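 note: 0% = growth of vehicle-only cultures of the same strain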; settings: S. cerevisiae rad50 strain growth inhibition, hits give high values
Procedure, shortened: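 Inhibition values express reduced yeast growth in compound-treated cultures relative to vehicle-treated controls.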

[5] = NCI Yeast Anticancer Drug Screen. Data for the mec2-1 strain (AID 157); settings: S. cerevisiae mec2-1 strain, hits give high values
Procedure, shortened: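 Strain: mec2-1 (DNA repair/cell cycle alteration). Compound exposure, then growth measured; inhibition expressed relative to vehicle.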

[6] = NCI Yeast Anticancer Drug Screen. Data for the rad14 strain (AID 159);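 note: 0% = growth of vehicle-treated control cultures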; settings: S. cerevisiae rad14 strain growth inhibition, hits give high values
Procedure, shortened: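 A mutant yeast strain defective in DNA damage repair is treated with compound; inhibition of its growth is scored against untreated, vehicle-exposed cultures.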

[7] = NCI Yeast Anticancer Drug Screen. Data for the sgs1 mgt1 strain (AID 161);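 note: 0% = growth of cultures given vehicle only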; settings: S. cerevisiae sgs1 mgt1 strain, hits give high values
Procedure, shortened: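 Read-out: growth inhibition vs vehicle controls. Cells: mutant yeast strain deficient in DNA damage repair.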

[8] = NCI Yeast Anticancer Drug Screen. Data for the CLN2oe strain (AID 163);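 note: 0% = growth of vehicle-only control cultures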; settings: S. cerevisiae CLN2oe strain, hits give high values
Procedure, shortened: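 Growth of a genetically modified yeast strain is measured after compound exposure and compared with cultures given vehicle alone.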

[9] = NCI Yeast Anticancer Drug Screen. Data for the cln2 rad14 strain (AID 165);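 note: 0% = growth equal to vehicle treated cultures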; settings: S. cerevisiae cln2 rad14 strain, hits give high values
Procedure, shortened: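 Compounds are applied to the cln2 rad14 yeast strain, and growth is then compared with that of vehicle-treated cultures to give inhibition.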

[10] = NCI Yeast Anticancer Drug Screen. Data for the bub3 strain (AID 167); settings: S. cerevisiae bub3 mutant strain, hits give high values
Procedure, shortened: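 Steps: expose the mutant yeast strain to compound; grow alongside vehicle-treated cultures; measure growth; express inhibition against the vehicle cultures.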

[11] = NCI Yeast Anticancer Drug Screen. Data for the wt2 strain (AID 169);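 note: 0% = growth of vehicle-treated yeast cultures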; settings: S. cerevisiae wt2 strain growth inhibition, hits give high values
Procedure, shortened: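 This strain belongs to a panel of yeast strains with defined genetic alterations in DNA damage repair or cell cycle control. Compounds are applied, and growth inhibition is measured against vehicle-treated cultures.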

[12] = NCI Yeast Anticancer Drug Screen. Data for the mlh1 strain (AID 171);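 note: 0% = growth of vehicle-treated control cultures of the same strain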; settings: S. cerevisiae mlh1 strain growth inhibition, hits give high values
Procedure, shortened: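 Growth of the mutant yeast strain after compound exposure, expressed as inhibition relative to vehicle-only controls.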

[13] = NCI Yeast Anticancer Drug Screen. Data for the sgs1 strain (AID 173);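 note: 0% = growth of vehicle-only control cultures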; settings: S. cerevisiae sgs1 mutant, hits give high values
Procedure, shortened: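 Growth of a yeast strain bearing a defined genetic alteration is measured after compound treatment. Inhibition is expressed relative to vehicle-only controls.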

[14] = NCI Yeast Anticancer Drug Screen. Data for the mlh1 rad18 strain (AID 175); settings: S. cerevisiae mlh1 rad18 strain growth inhibition, hits give high values
Procedure, shortened: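 Read-out is yeast growth inhibition, calculated against vehicle-only controls. The compound was applied to a strain engineered with DNA damage repair alterations.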

[15] = NCI Yeast Anticancer Drug Screen. Data for the rad18 strain (AID 177); settings: S. cerevisiae rad18 mutant growth inhibition, hits give high values
Procedure, shortened: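 Growth of the mutant yeast strain after compound exposure, normalised to vehicle-only cultures.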

[16] = NCI Yeast Anticancer Drug Screen. Data for the rad52 strain (AID 147);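 note: 0% = growth of vehicle-treated control cultures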; settings: S. cerevisiae rad52 mutant growth inhibition, hits give high values
Procedure, shortened: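 Compounds are applied to a genetically defined yeast strain lacking normal DNA damage repair, and inhibition of growth is expressed relative to cultures given vehicle only.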

[17] = at 5.0 µM (retest, dose inferred, filed as 0.5)
[18] = at 50.0 µM (retest, dose inferred, filed as 5.0)

CN(C)CCC(C(=O)C(Br)Br)(c1ccccc1)c1ccccc1
growth inhibition ([1]; at 1.2 µM): -2%
growth inhibition ([1]; at 3.7 µM): -1%
growth inhibition ([1]; at 11.0 µM): 26%
growth inhibition ([1]; at 33.0 µM): 98% (active)
growth inhibition ([1]; at 100.0 µM): 99% (active)
growth inhibition ([2]; at 1.2 µM): -2%
growth inhibition ([2]; at 3.7 µM): -5%
growth inhibition ([2]; at 11.0 µM): -1%
growth inhibition ([2]; at 33.0 µM): 21%
growth inhibition ([2]; at 100.0 µM): 72% (active)
growth inhibition ([3]; at 1.2 µM): -1%
growth inhibition ([3]; at 3.7 µM): 0%
growth inhibition ([3]; at 11.0 µM): 96% (active)
growth inhibition ([3]; at 33.0 µM): 99% (active)
growth inhibition ([3]; at 100.0 µM): 99% (active)
growth inhibition ([4]; at 1.2 µM): 0%
growth inhibition ([4]; at 3.7 µM): 12%
growth inhibition [4, 17]: 16%
growth inhibition ([4]; at 11.0 µM): 82% (active)
growth inhibition ([4]; at 33.0 µM): 99% (active)
growth inhibition [4, 18]: 99% (active)
growth inhibition ([4]; at 50.0 µM): 98.8% (active)
growth inhibition ([4]; at 100.0 µM): 99% (active)
growth inhibition ([5]; at 1.2 µM): 3%
growth inhibition ([5]; at 3.7 µM): 2%
growth inhibition [5, 17]: 16%
growth inhibition ([5]; at 11.0 µM): 96% (active)
growth inhibition ([5]; at 33.0 µM): 99% (active)
growth inhibition [5, 18]: 38%
growth inhibition ([5]; at 50.0 µM): 99.3% (active)
growth inhibition ([5]; at 100.0 µM): 100% (active)
growth inhibition ([6]; at 1.2 µM): 7%
growth inhibition ([6]; at 3.7 µM): 30%
growth inhibition ([6]; at 11.0 µM): 95% (active)
growth inhibition ([6]; at 33.0 µM): 99% (active)
growth inhibition ([6]; at 100.0 µM): 99% (active)
growth inhibition [7, 17]: 40%
growth inhibition [7, 18]: 99% (active)
growth inhibition ([7]; at 50.0 µM): 97.3% (active)
growth inhibition ([8]; at 1.2 µM): 0%
growth inhibition ([8]; at 3.7 µM): 12%
growth inhibition ([8]; at 11.0 µM): 74% (active)
growth inhibition ([8]; at 33.0 µM): 99% (active)
growth inhibition ([8]; at 100.0 µM): 98% (active)
growth inhibition [9, 17]: 19%
growth inhibition [9, 18]: 99% (active)
growth inhibition ([9]; at 50.0 µM): 99.1% (active)
growth inhibition ([10]; at 1.2 µM): -6%
growth inhibition ([10]; at 3.7 µM): 0%
growth inhibition [10, 17]: -69%
growth inhibition ([10]; at 11.0 µM): 94% (active)
growth inhibition ([10]; at 33.0 µM): 99% (active)
growth inhibition [10, 18]: 98% (active)
growth inhibition ([10]; at 50.0 µM): 99.5% (active)
growth inhibition ([10]; at 100.0 µM): 99% (active)
growth inhibition ([11]; at 1.2 µM): 0%
growth inhibition ([11]; at 3.7 µM): 2%
growth inhibition ([11]; at 11.0 µM): 73% (active)
growth inhibition ([11]; at 33.0 µM): 99% (active)
growth inhibition ([11]; at 100.0 µM): 99% (active)
growth inhibition ([12]; at 1.2 µM): 2%
growth inhibition ([12]; at 3.7 µM): 1%
growth inhibition ([12]; at 11.0 µM): 61%
growth inhibition ([12]; at 33.0 µM): 99% (active)
growth inhibition ([12]; at 100.0 µM): 100% (active)
growth inhibition ([13]; at 1.2 µM): -1%
growth inhibition ([13]; at 3.7 µM): 17%
growth inhibition ([13]; at 11.0 µM): 94% (active)
growth inhibition ([13]; at 33.0 µM): 99% (active)
growth inhibition ([13]; at 100.0 µM): 99% (active)
growth inhibition [14, 17]: 33%
growth inhibition [14, 18]: 99% (active)
growth inhibition ([14]; at 50.0 µM): 99% (active)
growth inhibition ([15]; at 1.2 µM): 2%
growth inhibition ([15]; at 3.7 µM): 11%
growth inhibition ([15]; at 11.0 µM): 88% (active)
growth inhibition ([15]; at 33.0 µM): 99% (active)
growth inhibition ([15]; at 100.0 µM): 99% (active)

CC1CCCN(CCc2ccccc2)CC1 (stereo unspecified)
growth inhibition ([16]; at 1.2 µM): 1%
growth inhibition ([16]; at 3.7 µM): 4%
growth inhibition ([16]; at 11.0 µM): 11%
growth inhibition ([16]; at 33.0 µM): 16%
growth inhibition ([16]; at 100.0 µM): 26%
growth inhibition ([4]; at 1.2 µM): 1%
growth inhibition ([4]; at 3.7 µM): 6%
growth inhibition [4, 17]: -8%
growth inhibition ([4]; at 11.0 µM): 10%
growth inhibition ([4]; at 33.0 µM): 13%
growth inhibition [4, 18]: 66%
growth inhibition ([4]; at 50.0 µM): 17.4%
growth inhibition ([4]; at 100.0 µM): 14%
growth inhibition ([5]; at 1.2 µM): 0%
growth inhibition ([5]; at 3.7 µM): 8%
growth inhibition [5, 17]: -13%
growth inhibition ([5]; at 11.0 µM): 12%
growth inhibition ([5]; at 33.0 µM): 15%
growth inhibition [5, 18]: 11%
growth inhibition ([5]; at 50.0 µM): 20.9%
growth inhibition ([5]; at 100.0 µM): 22%
growth inhibition ([6]; at 1.2 µM): 2%
growth inhibition ([6]; at 3.7 µM): 14%
growth inhibition ([6]; at 11.0 µM): 29%
growth inhibition ([6]; at 33.0 µM): 33%
growth inhibition ([6]; at 100.0 µM): 31%
growth inhibition [7, 17]: 13%
growth inhibition [7, 18]: 76% (active)
growth inhibition ([7]; at 50.0 µM): 28.8%
growth inhibition ([8]; at 1.2 µM): -5%
growth inhibition ([8]; at 3.7 µM): -8%
growth inhibition ([8]; at 11.0 µM): 18%
growth inhibition ([8]; at 33.0 µM): 30%
growth inhibition ([8]; at 100.0 µM): 43%
growth inhibition [9, 17]: 5%
growth inhibition [9, 18]: 37%
growth inhibition ([9]; at 50.0 µM): 58.6%
growth inhibition ([10]; at 1.2 µM): -3%
growth inhibition ([10]; at 3.7 µM): 0%
growth inhibition [10, 17]: 2%
growth inhibition ([10]; at 11.0 µM): 9%
growth inhibition ([10]; at 33.0 µM): 21%
growth inhibition [10, 18]: 83% (active)
growth inhibition ([10]; at 50.0 µM): 46.6%
growth inhibition ([10]; at 100.0 µM): 25%
growth inhibition ([11]; at 1.2 µM): 2%
growth inhibition ([11]; at 3.7 µM): 4%
growth inhibition ([11]; at 11.0 µM): 6%
growth inhibition ([11]; at 33.0 µM): 8%
growth inhibition ([11]; at 100.0 µM): 10%
growth inhibition ([12]; at 1.2 µM): 1%
growth inhibition ([12]; at 3.7 µM): 4%
growth inhibition ([12]; at 11.0 µM): 10%
growth inhibition ([12]; at 33.0 µM): 15%
growth inhibition ([12]; at 100.0 µM): 14%
growth inhibition ([13]; at 1.2 µM): 0%
growth inhibition ([13]; at 3.7 µM): 7%
growth inhibition ([13]; at 11.0 µM): 16%
growth inhibition ([13]; at 33.0 µM): 23%
growth inhibition ([13]; at 100.0 µM): 21%
growth inhibition [14, 17]: 19%
growth inhibition [14, 18]: 78% (active)
growth inhibition ([14]; at 50.0 µM): 34.9%
growth inhibition ([15]; at 1.2 µM): 3%
growth inhibition ([15]; at 3.7 µM): 7%
growth inhibition ([15]; at 11.0 µM): 15%
growth inhibition ([15]; at 33.0 µM): 12%
growth inhibition ([15]; at 100.0 µM): 16%
